Out of some 39,000 compounds screened, about 3,300 (8.5%) were called active. What follows is part of a selection rich in actives, with near analogues and random picks from the rest.
The compounds below were run on HepG2 (assay: cytotoxicity call (relative viability < 0.9)). Conditions: 10 µM.

Row | Compound | cytotoxicity call
1 | Cc1cc(C)c(S(=O)(=O)N2CCO[C@@H]2CNC(=O)C(=O)NCCCN2CCCC2=O)c(C)c1 | inactive
2 | COc1ccc(CN(C)C[C@H]2OCCCC[C@H](C)Oc3ccc(NS(=O)(=O)c4ccc(F)cc4)cc3C(=O)N([C@H](C)CO)C[C@@H]2C)cc1 | inactive
3 | Cc1noc(C)c1S(=O)(=O)N(C)C[C@@H]1OCCCC[C@@H](C)Oc2ccc(NC(=O)Nc3ccc(F)cc3)cc2C(=O)N([C@H](C)CO)C[C@@H]1C | inactive
4 | C[C@H](CO)N1C[C@H](C)[C@@H](CN(C)Cc2ccc(Oc3ccccc3)cc2)Oc2ccc(NC(=O)Nc3ccc(C(F)(F)F)cc3)cc2CC1=O | active
5 | Cc1ccc(S(=O)(=O)Nc2ccc3c(c2)C(=O)N([C@@H](C)CO)C[C@@H](C)[C@@H](CN(C)Cc2ccc(C(F)(F)F)cc2)OCCCC[C@@H](C)O3)cc1 | active
6 | Cc1noc(C)c1S(=O)(=O)N(C)C[C@H]1OCCCC[C@@H](C)Oc2ccc(NC(=O)Nc3ccc(F)cc3)cc2C(=O)N([C@H](C)CO)C[C@@H]1C | inactive
7 | C[C@H](CO)N1C[C@H](C)[C@H](CN(C)Cc2ccncc2)Oc2ccc(NC(=O)c3ccncc3)cc2C1=O | inactive
8 | COCC(=O)Nc1ccc2c(c1)C(=O)N(C)C[C@H](OC)[C@H](C)CN(C(=O)Cc1cccnc1)[C@H](C)CO2 | inactive
9 | C[C@@H]1CN([C@H](C)CO)C(=O)c2cccc(NC(=O)Nc3ccc(C(F)(F)F)cc3)c2O[C@@H]1CN(C)S(C)(=O)=O | inactive
10 | COc1ccc(S(=O)(=O)Nc2ccc3c(c2)C(=O)N([C@@H](C)CO)C[C@H](C)[C@@H](CN(C)Cc2ccccc2)OCCCC[C@H](C)O3)cc1 | inactive
11 | Cc1ccc(S(=O)(=O)Nc2ccc3c(c2)CC(=O)N([C@H](C)CO)C[C@@H](C)[C@@H](CN(C)Cc2ccncc2)O3)cc1 | active
12 | COc1cccc(-c2ccc3c(c2)O[C@@H](CN(C)C(=O)C2CC2)[C@@H](C)CN([C@@H](C)CO)S3(=O)=O)c1 | inactive
13 | OCc1c[nH]c2ccccc12 | active
14 | Cc1ccc(S(=O)(=O)Nc2ccc3c(c2)C(=O)N([C@H](C)CO)C[C@H](C)[C@H](CN(C)S(=O)(=O)c2ccc(Cl)cc2)OCCCC[C@H](C)O3)cc1 | inactive
15 | C[C@@H]1CN([C@H](C)CO)S(=O)(=O)c2ccc(C#Cc3ccncc3)cc2O[C@H]1CN(C)S(=O)(=O)c1ccccc1 | active
16 | Cc1ccc(S(=O)(=O)Nc2ccc3c(c2)C(=O)N([C@H](C)CO)C[C@H](C)[C@H](CN(C)C(=O)Nc2ccc4c(c2)OCO4)OCCCC[C@H](C)O3)cc1 | active
17 | C[C@@H]1CN([C@H](C)CO)S(=O)(=O)c2ccc(C#C[C@@H](C)O)cc2O[C@H]1CN(C)C(=O)C1CCCCC1 | inactive
18 | C[C@H](CO)N1C[C@H](C)[C@H](CN(C)S(=O)(=O)c2ccc(Cl)cc2)Oc2ccc(N(C)C)cc2CC1=O | active
19 | CC(=O)OC1CCC2(C)C(CCC3C2CC(=O)C2(C)C3CC3OC4(CCC(C)CO4)C(C)C32)C1 (stereo not given) | inactive
20 | C[C@@H]1CN([C@@H](C)CO)C(=O)Cc2cc(NC(=O)Nc3ccccc3)ccc2O[C@H]1CN(C)C(=O)Nc1ccc(C(F)(F)F)cc1 | inactive
21 | COc1cc2ccc(=O)oc2c(O[C@H]2O[C@@H](CO)[C@@H](O)[C@@H](O)[C@@H]2O)c1O | inactive
22 | CSC[C@H]1O[C@H](n2ccc3c(N)ncnc32)[C@@H](O)[C@H]1O | inactive
23 | O=C(CCCl)NCCc1ccccc1 | inactive

Row | Compound | cytotoxicity call
24 | COc1ccc(CN(C)C[C@H]2Oc3ccc(NC(=O)Nc4cccc5ccccc45)cc3CC(=O)N([C@@H](C)CO)C[C@@H]2C)cc1 | active
25 | CC(C)(C)OC(=O)C[C@H]1CC=CC[C@H](CC(=O)NCCO)C(=O)N[C@H](Cc2ccccc2)COC1=O | inactive
26 | O=C(CCCCCNC(=O)OCCCCO[C@@H]1C[C@H](c2ccc(Br)cc2)C=C(C(=O)N2CCN(Cc3ccccc3)CC2)O1)NO | inactive
27 | C[C@H](CO)N1C[C@H](C)[C@H](CN(C)Cc2ccc(Oc3ccccc3)cc2)Oc2ccc(NC(=O)C3CCCCC3)cc2CC1=O | active
28 | COc1ccc(CN(C)C[C@H]2Oc3ccc(NC(=O)Nc4cccc5ccccc45)cc3CC(=O)N([C@@H](C)CO)C[C@H]2C)cc1 | active
29 | COc1ccccc1CNC(=O)C[C@H]1C[C@@H]2c3cc(NC(=O)c4ccc5c(c4)OCO5)ccc3O[C@@H]2[C@H](CO)O1 | inactive
30 | COc1ccccc1CNC(=O)C[C@H]1C[C@H]2c3cc(NC(=O)c4ccc5c(c4)OCO5)ccc3O[C@H]2[C@@H](CO)O1 | inactive
31 | CO[C@H]1/C=C\O[C@@]2(C)Oc3c(C)c(O)c4c(c3C2=O)[C@]2(C=C(NC(=O)/C(C)=C\C=C/[C@@H](C)[C@@H](O)[C@@H](C)[C@@H](O)[C@@H](C)[C@@H](OC(C)=O)[C@@H]1C)C4=O)OCC(=O)O2 | inactive
32 | Cc1ccc(S(=O)(=O)Nc2cccc3c2O[C@H](CN(C)S(=O)(=O)c2cn(C)cn2)[C@@H](C)CN([C@@H](C)CO)C3=O)cc1 | inactive
33 | C[C@H](CO)N1C[C@H](C)[C@H](CN(C)Cc2ccc(Cl)c(Cl)c2)Oc2c(NC(=O)Nc3cccc4ccccc34)cccc2C1=O | inactive
34 | O=C(O)C[C@H]1Oc2ccccc2NC1=O | inactive
35 | Cc1noc(C)c1NC(=O)Nc1ccc2c(c1)CC(=O)N([C@@H](C)CO)C[C@H](C)[C@@H](CN(C)C(=O)Nc1cccc3ccccc13)O2 | inactive
36 | C[C@H](CO)N1C[C@H](C)[C@H](CN(C)C(=O)NC2CCCCC2)Oc2c(NC(=O)C3CCOCC3)cccc2C1=O | inactive
37 | CC(C)(C)C(=O)C[C@@H](Nc1ccccc1)c1ccc(Cl)cc1 | inactive
38 | C[C@@H]1CCCCO[C@H](CN(C)C(=O)CCC(F)(F)F)[C@@H](C)CN([C@H](C)CO)C(=O)c2cc(NC(=O)CCC(F)(F)F)ccc2O1 | inactive
39 | C[C@@H]1CN([C@@H](C)CO)C(=O)Cc2cc(NC(=O)Cc3cn(C)c4ccccc34)ccc2O[C@H]1CN(C)Cc1ccc(Cl)c(Cl)c1 | inactive
40 | COc1ccc(CN(C)C[C@H]2OCCCC[C@@H](C)Oc3ccc(NS(=O)(=O)c4ccc(Cl)cc4)cc3C(=O)N([C@@H](C)CO)C[C@@H]2C)cc1 | inactive
41 | CC1C(=O)CCC2C1(C)CCC1C2(C)CCC2(C)C3CC(C)(C)CCC3(C)CCC12C (stereo not given) | inactive
42 | COc1ncc(NC(=O)C2CC2)c(OC)n1 | inactive
43 | C[C@H](CO)N1C[C@H](C)[C@@H](CN(C)CC2CCCCC2)OCCCC[C@H](C)Oc2ccc(NC(=O)Nc3cccc4ccccc34)cc2C1=O | active
44 | CO[C@@H](CN(C)S(=O)(=O)c1cn(C)cn1)[C@H](C)CN(C(=O)Nc1ccc(C(F)(F)F)cc1)[C@@H](C)CO | inactive
45 | C[C@@H]1CN([C@H](C)CO)C(=O)c2cc(NC(=O)Cc3ccccc3)ccc2O[C@@H](C)CCCCO[C@@H]1CN(C)C(=O)NC1CCCCC1 | inactive
46 | COCCCNC(=O)[C@@]1(Cc2ccccc2I)c2ccccc2C(=O)N(Cc2ccccc2OC)[C@H]1c1ccc(CO)cc1 | inactive

Row | Compound | cytotoxicity call
47 | C[C@H](CO)N1C[C@H](C)[C@H](CN(C)S(=O)(=O)c2ccc(F)cc2)Oc2c(NC(=O)Nc3cccc4ccccc34)cccc2C1=O | inactive
48 | O=C(C[C@@H]1C=C[C@@H](NC(=O)CN2CCOCC2)[C@@H](CO)O1)NCCc1ccccc1 | inactive
49 | O=S1(=O)C[C@H](NCc2cccnc2)[C@@H](O)C1 | inactive
50 | C[C@@H]1CN([C@@H](C)CO)C(=O)Cc2cc(NC(=O)Nc3ccccc3)ccc2O[C@H]1CN(C)Cc1ccc(Cl)c(Cl)c1 | inactive
51 | C[C@@H]1CCCCO[C@@H](CN(C)Cc2ccc(C(F)(F)F)cc2)[C@@H](C)CN([C@H](C)CO)C(=O)c2cc(NS(=O)(=O)c3ccc(Cl)cc3)ccc2O1 | active
52 | C[C@H]1CN([C@@H](C)CO)C(=O)Cc2cc(NC(=O)c3ccncc3)ccc2O[C@H]1CN(C)Cc1ccc(-c2ccccc2)cc1 | active
53 | C[C@@H]1CN([C@@H](C)CO)C(=O)c2cc(NC(=O)NC3CCCCC3)ccc2O[C@H]1CN(C)Cc1ccc(Cl)c(Cl)c1 | inactive
54 | C[C@@H]1CN([C@H](C)CO)C(=O)c2cc(NS(=O)(=O)c3cn(C)cn3)ccc2O[C@H]1CN(C)Cc1ccncc1 | inactive
55 | O=C(C[C@@H]1CC[C@H]2[C@@H](COC[C@@H](O)CN2S(=O)(=O)c2ccccc2)O1)N[C@@H]1CCN(Cc2ccccc2)C1 | inactive
56 | COc1cccc(-n2cc(C(=O)NO)nn2)c1 | inactive
57 | Cc1ccc(S(=O)(=O)Nc2ccc3c(c2)C(=O)N([C@H](C)CO)C[C@H](C)[C@H](CN(C)Cc2ccc(C(F)(F)F)cc2)OCCCC[C@H](C)O3)cc1 | inactive
58 | CC(=O)n1cc([C@@H]2C=C(C(=O)N3CCN(C)CC3)O[C@H](OCc3ccc(CO)cc3)C2)c2ccccc21 | inactive
59 | Nc1no[n+]([O-])c1-c1ccccc1 | inactive
60 | CC(C)(C)NCC(O)COc1cccc2c1CC(O)C(O)C2 (stereo not given) | inactive
61 | C[C@@H]1CN([C@@H](C)CO)C(=O)c2cccc(NS(=O)(=O)c3cn(C)cn3)c2O[C@@H]1CN(C)Cc1ccc(C(=O)Nc2ccccc2N)cc1 | inactive
62 | COc1ccc(NC(=O)Nc2ccc3c(c2)C(=O)N([C@H](C)CO)C[C@@H](C)[C@@H](CN(C)Cc2ccccc2)OCCCC[C@@H](C)O3)cc1 | inactive
63 | Cc1noc(C)c1NC(=O)N(C)C[C@H]1Oc2c(NC(=O)C3CCOCC3)cccc2C(=O)N([C@@H](C)CO)C[C@@H]1C | inactive
64 | CC(C)NC(=O)Nc1ccc2c(c1)C(=O)N([C@H](C)CO)C[C@@H](C)[C@H](CN(C)C(=O)Nc1ccc(C(F)(F)F)cc1)OCCCC[C@H](C)O2 | inactive
65 | O=C(NCCCN1CCOCC1)[C@@H]1[C@@H](CO)[C@@H]2Cn3c(ccc(C4=CCCCC4)c3=O)[C@H]1N2 | inactive
66 | C[C@H](CO)N1C[C@H](C)[C@@H](CN(C)S(=O)(=O)c2cccs2)Oc2ccc(NS(=O)(=O)c3ccc(F)cc3)cc2CC1=O | inactive
67 | C[C@@H]1CN([C@@H](C)CO)C(=O)Cc2cc(NS(=O)(=O)c3cn(C)cn3)ccc2O[C@H]1CN(C)C(=O)NC1CCCCC1 | inactive
68 | CC(C)CCC(=O)N1C[C@@H]2c3nc(N4CCOCC4)ncc3CS(=O)(=O)[C@H]2C1 | inactive
69 | O=C(Cc1ccncc1)Nc1ccc2c(c1)[C@@H]1C[C@H](CC(=O)N3CCc4ccccc4C3)O[C@H](CO)[C@@H]1O2 | inactive

— the antibiotic and cytotoxicity screens of Wong et al. (2023)
